Screening data deposited in PubChem by National Center for Advancing Translational Sciences (NCATS).
A selection: hits, their analogues and other compounds. The true share with any hit is near 2.4%.
D2 PAM-1 – potentiates the human D2 dopamine receptor allosterically; P14416; DiscoveRx D2 beta-arrestin cells, luminescence, 90 min; 100% = 57 uM dopamine signal; potentiation, % (test concentration not listed); hit rate 0.23% among 360,000; in the data active means potentiation above about 50%; inconclusive means mostly about 30% to 49%
Target sequence (P14416 whole entry, looked up): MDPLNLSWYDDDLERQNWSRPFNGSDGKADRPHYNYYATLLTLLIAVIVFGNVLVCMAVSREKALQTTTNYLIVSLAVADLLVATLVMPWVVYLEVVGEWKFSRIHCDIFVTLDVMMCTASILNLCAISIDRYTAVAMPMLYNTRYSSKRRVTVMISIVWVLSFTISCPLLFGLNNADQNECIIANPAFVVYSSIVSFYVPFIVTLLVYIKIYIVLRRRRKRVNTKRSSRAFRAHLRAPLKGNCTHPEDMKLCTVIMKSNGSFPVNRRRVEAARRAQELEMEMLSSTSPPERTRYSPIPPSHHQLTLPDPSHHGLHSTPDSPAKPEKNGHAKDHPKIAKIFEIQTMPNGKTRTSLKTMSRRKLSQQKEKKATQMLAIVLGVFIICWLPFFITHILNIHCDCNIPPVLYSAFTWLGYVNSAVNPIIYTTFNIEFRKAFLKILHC
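D2 cells co-treated with compound plus 50 nM dopamine (EC20) for 90 min at 37 deg C to detect potentiation. Beta-arrestin recruitment was read as enzyme-fragment luminescence after 1 h at ambient temperature. Full response was set by 57 uM dopamine.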
D2 ag-1 – activates the human D2 dopamine receptor; activation, % at 2 µM; P14416; hit rate 0.53% among 340,000; HEK293 T-REx D2 cells, calcium flux agonist mode;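 active means activation over 3 SD above normal in the single-dose calcium agonist read, cut at about 30% in these data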; further: 0% is about no effect
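Agonism scored from kinetic calcium signal (1 read/sec, 180 s) following compound pin transfer, after a 10 s baseline. Cells: HEK293 Trex line expressing inducible D2 receptor coupled to calcium, dye-loaded after overnight culture at 30 C.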
D2 ag-2 – agonists of human D2 dopamine receptor (beta-arrestin). P14416. activation, % (no concentration beside the values). hit rate 0.084% among 360,000. DiscoveRx PathHunter D2 beta-arrestin, luminescence, 90 min; 100% = 57 uM dopamine signal. AID 624465; in the data active means activation above about 40%; inconclusive means between about 15% and that limit
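Agonist mode: compounds alone added to overnight-plated D2 PathHunter cells for 90 min at 37 C, with 57 uM final dopamine (EC100) defining full response. Beta-arrestin recruitment detected by chemiluminescent reagent, read after 1 h at ambient temperature.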
D2 antag – antagonizes the human D2 dopamine receptor; HEK293 TREx D2 cells, calcium flux, dopamine EC80; hit rate 2% among 340,000; inhibition, % at 10 µM; P14416; AID 485344; in the data active means inhibition above about 30%; inactive means below that, where a call was filed; further: 0% is about no effect
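HEK293 T-REx D2 cells, tet-induced, calcium dye no-wash. Cpd pintool add, 180 s kinetic, then EC80 DA, 180 s kinetic. Ca flux read.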
D2 PAM-2 – positive allosteric modulators of human D2 dopamine receptor | P14416 | HEK293 T-REx D2, calcium flux, EC20 dopamine potentiation | potentiation, % at 10 µM | hit rate 0.34% among 340,000 | AID 485347;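 active means potentiation over 3 SD above the plate norm, cut at about 30% in these data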; further: 0% is about no effect
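Cells plated with tetracycline inducer and held overnight at 30 C; calcium dye loaded 30–90 min at room temperature; baseline taken, compound added and read 180 s; EC20 dopamine then added and read 180 s.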
* marks the source's active call; other numbers are inactive results.

How did O=C(/C=C/c1cccc([N+](=O)[O-])c1)NCC1CCCO1 (stereo not given) do in these assays?
D2 PAM-1: -33; D2 ag-1: -1; D2 ag-2: -1; D2 antag: 60*; D2 PAM-2: 1

How did Cc1ccc2[nH]c3c(N4CCN(Cc5ccc6c(c5)OCO6)CC4)ncnc3c2c1 do in these assays?
D2 PAM-2: -13

How did O=C(O)CCCC(=O)Nc1nc2n(n1)C(c1ccc(F)cc1)CC(c1ccc(Cl)cc1)N2 (stereo not given) do in these assays?
D2 PAM-1: -9; D2 ag-1: -1; D2 ag-2: -3; D2 antag: 32*; D2 PAM-2: -8

What do the screens show for `COc1ccccc1OCC(=O)NCCS(=O)(=O)N1CCN(c2ccccc2OC)CC1`?
D2 ag-1: -1; D2 PAM-2: -10

Results for COc1ccc(/C(N)=N/OC(=O)c2ccco2)cc1 ?
D2 PAM-1: 19; D2 ag-1: 4; D2 ag-2: 3; D2 antag: 6; D2 PAM-2: 1

How did Cc1ccc(NC(=O)C2CCCN(S(=O)(=O)c3c(C)noc3/C=C/N(C)C)C2)c(C)c1 (stereo not given) do in these assays?
D2 PAM-1: -17; D2 ag-1: 0; D2 ag-2: -1; D2 antag: 17; D2 PAM-2: -3

Results for COC(=O)[C@@]1(Cc2ccc(OC)cc2)[C@@H]2C(=CC(=O)[C@H]2CC(=O)C(=O)N2CCCC2)CN1C(=O)c1ccccc1 ?
D2 PAM-1: 6; D2 ag-1: 0; D2 ag-2: 0; D2 antag: 38*; D2 PAM-2: 11

What do the screens show for `FC(F)(F)c1nnc2ccc(NCc3ccccc3)nn12`?
D2 PAM-1: 2; D2 ag-1: 0; D2 ag-2: 4; D2 antag: 80*; D2 PAM-2: 2

How did CCCSc1nnc2n(Cc3ccccc3)c(=O)c3c4c(sc3n12)CCC4 do in these assays?
D2 PAM-2: -2

What do the screens show for `CC(C)(C)c1cc(C(=O)N/N=C/c2cc3c(cc2Br)OCO3)n[nH]1`?
D2 PAM-1: -45; D2 ag-1: -2; D2 ag-2: 6; D2 antag: 49*; D2 PAM-2: -21

Results for COc1ccc(-n2nc([N+](=O)[O-])c(=NCCC3=CCCCC3)n2O)cc1 ?
D2 PAM-1: 74*; D2 ag-1: 0; D2 ag-2: 51*; D2 antag: 14; D2 PAM-2: -2

Results for COc1cc(/C=C/C(=O)OCC(=O)Nc2ccc(C)cc2[N+](=O)[O-])ccc1O ?
D2 PAM-1: -6; D2 ag-1: 1; D2 ag-2: -4; D2 antag: -28; D2 PAM-2: 9

What do the screens show for `Cc1sc2ncn(CC(=O)N3CCN(c4cccc(Cl)c4)CC3)c(=O)c2c1S(=O)(=O)N1CCC(C)CC1`?
D2 ag-1: 0; D2 PAM-2: -9

How did Cc1ccsc1C(C(=O)NCc1ccccc1)N(C(=O)c1csnn1)c1ccccc1 (stereo not given) do in these assays?
D2 PAM-1: -3; D2 ag-1: -1; D2 ag-2: -1; D2 antag: 33*; D2 PAM-2: -6

How did CCOC(=O)N1CC=C2C(C#N)=C(N)C(C#N)(C#N)[C@H](c3cccs3)C2C1 (stereo not given in full) do in these assays?
D2 PAM-1: -5; D2 ag-1: 0; D2 ag-2: -4; D2 antag: -18; D2 PAM-2: 72*

Results for Cc1cccc(N2CCN(C(=O)CCc3c(C)nc4c(c3C)c(=O)n(C)c(=O)n4C)CC2)c1C ?
D2 ag-1: 0; D2 PAM-2: 0

What do the screens show for `Cc1ccc(C)c(NC(=O)Cc2nc(CNCC(C)C)cs2)c1`?
D2 PAM-1: -23; D2 ag-1: 0; D2 ag-2: -7; D2 antag: 5; D2 PAM-2: -14

How did O=C(Cc1nc2ccccc2[nH]1)c1ccc(Cl)cc1 do in these assays?
D2 PAM-1: -3; D2 ag-1: 1; D2 ag-2: -2; D2 antag: -19; D2 PAM-2: 44*

How did Oc1cc2c(c(Cl)c1O)CCNCC2c1ccccc1 (stereo not given) do in these assays?
D2 PAM-1: 4; D2 ag-2: 9

How did Cc1ccc(S(=O)(=O)CCC(=O)O)cc1C do in these assays?
D2 PAM-1: -5; D2 ag-1: 0; D2 ag-2: 2; D2 antag: 36*; D2 PAM-2: -2

How did OCCNCC1(O)C2CC3CC(C2)CC1C3 (stereo not given) do in these assays?
D2 PAM-1: -12; D2 ag-1: 1; D2 ag-2: 0; D2 antag: 0; D2 PAM-2: -2

How did COC(=O)c1ccsc1NC(=O)CS(=O)(=O)c1ccccc1 do in these assays?
D2 PAM-1: -12; D2 ag-1: 0; D2 ag-2: -1; D2 antag: 31*; D2 PAM-2: -12

What do the screens show for `CCOC(=O)c1ccc(OC(=O)c2cn(-c3cccc(OC)c3)c(=O)c3ccccc23)cc1`?
D2 ag-1: 3; D2 PAM-2: 1

Results for COc1ccc(/C=C2\SC(c3ccc(C)cc3)=NC2=O)cc1OC ?
D2 PAM-1: -11; D2 ag-1: 7; D2 ag-2: -7; D2 antag: 5; D2 PAM-2: 1

How did CC(=O)c1cc(-c2ccc(F)cc2)n(CCC(=O)NCc2ccccc2C)c1C do in these assays?
D2 ag-1: 0; D2 PAM-2: -5

What do the screens show for `Cc1ccccc1N(C(=O)c1csnn1)C(C(=O)NC(C)(C)C)c1cccs1` (stereo not given)?
D2 PAM-1: -3; D2 ag-1: 0; D2 ag-2: -2; D2 antag: 36*; D2 PAM-2: -11

What do the screens show for `O=C(c1cc(F)ccc1F)C1CCCN(C(=O)CCc2cnccn2)C1` (stereo not given)?
D2 PAM-1: -6; D2 ag-1: -2; D2 ag-2: 2; D2 antag: 38*; D2 PAM-2: -4

What do the screens show for `COc1ccc(CSc2nc(C)[nH]c2[N+](=O)[O-])cc1[N+](=O)[O-]`?
D2 PAM-1: -3; D2 ag-1: -1; D2 ag-2: -1; D2 antag: -9; D2 PAM-2: -7

How did CCCOc1ccc(C(=O)NNC(=S)NC(=O)CC)cc1 do in these assays?
D2 PAM-1: -18; D2 ag-1: 0; D2 ag-2: -6; D2 antag: 72*; D2 PAM-2: -11

Results for COc1cc(OC)cc(-c2nc3nc(C)c(CCC(=O)Nc4ccc(C)c(C)c4)c(C)n3n2)c1 ?
D2 ag-1: 1; D2 PAM-2: 0

How did CC(SC1=Nc2ccccc2C2CC=NN12)C(=O)NC1(C#N)CCCCC1 (stereo not given) do in these assays?
D2 PAM-1: -27; D2 ag-1: 44*; D2 ag-2: -9; D2 antag: 5; D2 PAM-2: -29

Results for COc1ccc(-n2nc([N+](=O)[O-])c(=NCc3ccco3)n2O)cc1 ?
D2 PAM-1: inconclusive; D2 ag-1: 0; D2 ag-2: inconclusive; D2 antag: 17; D2 PAM-2: 7
